The full list was thinned out, with hits kept by preference.
ST2 inh = IL1RL1 inhibition. Q01638. AlphaLISA ST2-Fc/biotin-IL-33 interaction, 1 h. inhibition, % for hits at 17 µM. actives 2.3% (n = 78,000). AID 1259354; in the data active = inhibition above about 30%
Target sequence (Q01638 whole entry, looked up): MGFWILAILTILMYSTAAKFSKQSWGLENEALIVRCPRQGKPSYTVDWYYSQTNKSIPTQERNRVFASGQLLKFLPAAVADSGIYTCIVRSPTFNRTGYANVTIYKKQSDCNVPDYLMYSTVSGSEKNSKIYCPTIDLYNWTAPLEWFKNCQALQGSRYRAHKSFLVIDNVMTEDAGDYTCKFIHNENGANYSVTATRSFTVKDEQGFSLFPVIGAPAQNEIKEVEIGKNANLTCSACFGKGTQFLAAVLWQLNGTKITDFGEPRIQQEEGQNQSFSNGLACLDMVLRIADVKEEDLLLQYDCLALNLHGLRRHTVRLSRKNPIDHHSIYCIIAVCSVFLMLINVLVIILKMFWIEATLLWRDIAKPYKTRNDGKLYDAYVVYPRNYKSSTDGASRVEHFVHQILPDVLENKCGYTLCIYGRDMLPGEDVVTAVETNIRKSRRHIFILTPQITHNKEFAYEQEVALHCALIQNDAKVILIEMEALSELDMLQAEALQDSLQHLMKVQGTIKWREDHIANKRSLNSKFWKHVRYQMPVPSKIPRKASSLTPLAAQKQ
The depositor's hits bear a star; i = inactive; ! = not confirmed by another sample.

SMILES	ST2 inh
Nc1ccc(CCc2nc3ccc(N)cc3[nH]2)cc1	i
COc1ccc(-c2oc3ncn(CCO)c(=N)c3c2-c2ccc(OC)cc2)cc1	i
CCOc1ccc(C(=O)Nc2cccc(OCc3cc(=O)n4cc(Cl)ccc4n3)c2)cc1	31.0%*
N#C/C(=C\c1cccs1)c1nc(-c2ccc(Cl)cc2)cs1	46.0%*
Cc1ccc(NCCC(=O)c2ccc(C)o2)cc1	31.0%*
COc1ccc(NC(=O)Cc2ccccc2[N+](=O)[O-])cc1OC	i
O=C1CC(N2CCN(c3ccccn3)CC2)C(=O)N1c1ccc(Cl)cc1 (stereo not drawn)	i
COc1cc(/C=C2\C=C(c3ccc(Cl)cc3)OC2=O)cc(Br)c1OC	i
O=C(CN1C(=O)/C(=C\c2ccc(Cl)cc2)Sc2ccccc21)NC1CCCC1	i
CC(=O)c1ccc(N2CN=c3s/c(=C\c4cccnc4)c(=O)n3C2)cc1	i
CCOc1ccc(-n2c(SCc3ccccc3C)nc3c(c2=O)SCC3)cc1	i
Cc1ccc(C(=O)Nc2ccc(S(=O)(=O)Nc3ncccn3)cc2)o1	i
O=C(Nc1ccc2c(c1)OCO2)c1noc2c1CCc1ccccc1-2	i
CC(C)NC(=O)c1ccnc(-c2ccc3c(c2)OCCO3)c1	i
NC(=O)CSc1oc(-c2ccccc2)nc1S(=O)(=O)c1ccc(Cl)cc1	i
Cc1ccc(OCCOCCN2CCN(C)CC2)c(I)c1	i
Cc1nnc(NC(=O)NC2CCNCC2)s1	i
COc1ccc(Cc2c(O)nc3n(c2=O)CCCS3)cc1	i
CC(=O)Nc1ccccc1-c1ccc(C)o1	i
CCN1C(C(=O)c2ccccc2)=C(Nc2ccccc2C)c2ccccc2S1(=O)=O	31.0%*
CN1CCN([C@H]2[C@@H]3OC[C@@H](O3)[C@@H](NC(=O)Nc3ccccc3)[C@@H]2O)CC1	35.0%*
CCCc1cnc(C)nc1-c1ccccc1CO	i
Cc1c(-c2ccc(Cl)cc2)n[nH]c1C(=O)N1CCCC(O)(CN(C)C)C1 (stereo not drawn)	i
O=C(Nc1cccc([N+](=O)[O-])c1)c1cccc(S(=O)(=O)Nc2ccccc2C(=O)O)c1	i
O=C(NC1CCCCC1)c1cc2cc3ccc(Cl)cc3nc2o1	43.0%*!
SMILES	ST2 inh
COc1ccccc1N1CCN(S(=O)(=O)c2ccc(C(=O)N(C)C)s2)CC1	i
CNc1nc2c(C)cccn2c(=O)c1C=Nc1ccc(Cl)cc1	i
Cc1ccc(-c2csc(/C(C#N)=C/c3ccco3)n2)cc1	63.0%*
CCOc1ccc(-c2nc3s/c(=C\c4ccc(C)o4)c(=O)n3n2)cc1	i
Cc1ccccc1C(=O)Nc1cccc([N+](=O)[O-])c1	i
Cn1c([C@H]2CCN(Cc3cc4ccccc4o3)C2)nc2ccccc21	i
O=C(COc1nsnc1N1CCOCC1)Nc1ccccc1	i
CC(=O)NC(=Nc1nc(C)c2cc(C)ccc2n1)NC(C)=O	i
COc1ccccc1-c1nc2ccc(Br)cc2c(=O)o1	i
CC1CC(C)CN(C(=O)c2ccc([N+](=O)[O-])cc2)C1 (stereo not drawn)	i
CN(Cc1ccccc1)c1ncccc1CNC(=O)C1(C)CCCO1 (stereo not drawn)	35.0%*
O=C(NCc1ccc(Cl)cc1)C1(S(=O)(=O)c2ccc(Cl)cc2)CC1	i
O=[N+]([O-])c1cccc(C=Nc2ccccc2Cl)c1O	i
N#Cc1cc2[nH]c3ccccc3c2n(-c2ccc([N+](=O)[O-])cc2)c1=N	34.0%*!
O=C(c1ccccc1)c1ccc(N2CCN(C(=O)c3cccc(F)c3)CC2)c(F)c1	i
COc1ccc(C2C(C(=O)Nc3ccccc3OC)=C(C)Nc3nc4ccccc4n32)cc1 (stereo not drawn)	i
CCOc1ccc(/C=C2\SC(=O)N(CC(=O)N3CCOCC3)C2=O)cc1OCC	i
CC1=C(C(=O)Nc2ccccn2)C(c2cc([N+](=O)[O-])ccc2Cl)C2=C(CC(C)(C)CC2=O)N1 (stereo not drawn)	i
Cc1nc2nc(C)c(NC(=O)Nc3cccc(C(F)(F)F)c3)c(=O)n2[nH]1	i
COc1cc2[nH]c(=O)n(CCCC(=O)NC3CCCCC3)c(=O)c2cc1OC	i
CC(C)Cc1ccc(S(=O)(=O)Nc2ccc(S(N)(=O)=O)cc2)cc1	i
COc1ccc2cc3cc(C(=O)Nc4ccc(OC)c(OC)c4)oc3nc2c1	i
CCOc1ccc(NC(=O)Cc2ccc(OC)cc2)cc1	i
CCSc1nnc2c(n1)OC(c1cc(OC)ccc1OC)Nc1ccccc1-2 (stereo not drawn)	i
COc1ccc(OC)c(/C=C2\SC(c3ccccc3)=NC2=O)c1	51.0%*
SMILES	ST2 inh
COc1ccccc1N1CCN(C(=O)c2ccc(C)c(Cl)c2)CC1	i
Cn1c(=O)c2c(nc(SCC(=O)Nc3ccc4c(c3)OCO4)n2Cc2ccccc2)n(C)c1=O	i
Cc1ccc(NS(=O)(=O)c2ccc3[nH]c(=O)c(=O)[nH]c3c2)cc1Cl	i
CCOc1ccc(C2Nc3cccc4cccc(c34)N2)cc1	36.0%*
Clc1ccc(-c2ccc(CN3CCOCC3)cn2)cc1Cl	i
COc1ccc(N2C(=O)C3C4C=CC(C4)C3C2=O)cc1OC (stereo not drawn)	i
Cc1ccc(C2=N/C(=C\C(Br)=C\c3ccccc3)C(=O)O2)cc1[N+](=O)[O-]	i
Cn1c(/C=C/c2ccc(Br)cc2)nc2ccccc2c1=O	i
Cc1ccc(N=Cc2c(Nc3ccccc3)nc3c(C)cccn3c2=O)cc1	i
Cc1ccc(N=CC2=C(O)CC(C)(C)CC2=O)cc1C	i
Cc1ccc(S(=O)(=O)Cc2noc([C@@H]3C[C@@H](O)CN3Cc3ccccc3[N+](=O)[O-])n2)cc1	31.0%*
CC(=O)N(CN1C(=O)c2ccccc2C1=O)c1cc(C)ccc1C	i
Clc1ccc(-c2ncnn2-c2ccccc2Cl)cc1	i
Cc1cc(C)c(S(=O)(=O)N2CCN(c3ccccc3)CC2)cc1C	i
CNc1nc2c(C)cccn2c(=O)c1C=NCCO	83.0%*
Cc1onc(-c2ccccc2Cl)c1C(=O)Nc1sc2c(c1C#N)CCC(C)C2 (stereo not drawn)	i
COc1ccc(NC2=C(C)C(=O)CC2)cc1	i
CC1=NN(c2ccc(Cl)c(Cl)c2)C(=O)/C1=C/c1ccc(C)c([N+](=O)[O-])c1	i
Cc1cc(NC(=O)CC(C)C)nc2c1c(=O)oc1ccccc12	i
Cc1[nH]nc2c1C(c1c(F)cccc1F)C(C#N)=C(N)O2 (stereo not drawn)	32.0%*
CCCN(CCC)CCCNC(=O)c1cc2cc3ccc(Cl)cc3nc2o1	i
O=C(O)c1cccc(NC2=CC(=NS(=O)(=O)c3cccs3)c3ccccc3C2=O)c1	40.0%*
COc1ccccc1/C=C/C1=NC(=C\c2ccc(Cl)cc2Cl)/C(=O)O1	i
COc1ccc(Nc2nc3c(C)cccn3c(=O)c2C=NCc2ccccc2)cc1	40.0%*
Cc1ccccc1NC(=O)c1cccc(Cl)c1Cl	i
SMILES	ST2 inh
Cc1ccccc1N1CCN(Cc2ccco2)CC1	i
CCN(CC)c1ccc(C=NS(=O)(=O)c2ccc(C)cc2)cc1	i
C[n+]1cccc(C2CCCCN2C(=O)C2(c3ccccc3)CCCC2)c1 (stereo not drawn)	i
Cc1ccn2c(Nc3ccccc3)c(-c3ccc(C)o3)nc2c1	i
Cc1ccc(NC(=O)c2cc3ccccc3o2)c([N+](=O)[O-])c1	i
CCC1=C(c2ccc(OC)cc2)S(=O)(=O)N(CC(=O)NCc2cccc(Br)c2)C1=O	i

Screens from PubChem BioAssay.
